Results filed as inconclusive are left out. Unmarked numbers belong to inactive results. Activity calls are given as the source filed them. The call rests on the fitted dose curve; in most records, active means well fitted inhibition curve with a large enough effect; inconclusive means small, poorly fitted or top-dose-only effect; inactive means flat fitted curve, though single readings scatter.
Key:
[1] = tested on: W2; test: qHTS profiling for inhibitors of Plasmodium falciparum proliferation (AID 504749); settings: P. falciparum in erythrocytes, SYBR Green DNA, 72 h; series mostly up to 28.7 µM
Procedure, shortened: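 Quantitative HTS: compounds pinned into medium, infected erythrocytes added (0.3% parasitemia, 2.5% hematocrit), 72 h culture at 37 C under 5% CO2. Saponin/Triton lysis with SYBR Green I, overnight RT, then fluorescence read.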

[2] = tested on: CRL-7250; test: Cytotoxic Profiling of Annotated Libraries Using Quantitative High-Throughput Screening (AID 1296008); settings: Five cell lines viability, CellTiter-Glo ATP luminescence, 48-72 h; max response: active compounds read low; on max response: on the % scale 0 is the no-effect control and ±100 the full control effect
Procedure, shortened: (§1)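 Compounds were pin-transferred onto cells and incubated 48 or 72 hr at 37 degree Celsius, 95% humidity. CellTiter-Glo was added, plates sat 10 min at room temperature, then ATP-coupled luminescence was imaged as the viability read-out.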

[3] = tested on: HEK293; test: as above; settings: Five cell lines viability, CellTiter-Glo ATP luminescence, 48-72 h; max response: active compounds read low
Procedure, shortened: as §1

[4] = tested on: KB-3-1; test: as above; settings: Five cell lines viability, CellTiter-Glo ATP luminescence, 48-72 h; max response: active compounds read low
Procedure, shortened: as §1

[5] = tested on: NIH3T3; test: as above; settings: Five cell lines viability, CellTiter-Glo ATP luminescence, 48-72 h; max response: active compounds read low
Procedure, shortened: as §1

[6] = tested on: MCC-13; test: qHTS assay to identify novel small-molecules to repurpose for Merkel cell carcinoma treatment (AID 1296009); settings: MCC and control cell lines, CellTiter-Glo viability, 72 h; series mostly up to 46 µM; on activity change, negative = cytotoxicity: on the % scale 0 is the no-effect control and ±100 the full control effect
Procedure, shortened: (§2)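 Viability readout: ATP luminescence (CellTiter-Glo) after 72 hr drug exposure at 37 degree celsius. Dose-response format was 8 points for NPC and 11 points for MIPE; data normalized to in-plate controls.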

[7] = tested on: MCC-26; test: as above; settings: MCC and control cell lines, CellTiter-Glo viability, 72 h; series mostly up to 46 µM
Procedure, shortened: as §2

[8] = tested on: HaCat; test: Cytotoxic Profiling of Annotated Libraries Using Quantitative High-Throughput Screening (AID 1296008); settings: Five cell lines viability, CellTiter-Glo ATP luminescence, 48-72 h; max response: active compounds read low; on max response: on the % scale 0 is the no-effect control and ±100 the full control effect
Procedure, shortened: as §1

[9] = tested on: HEK293T; test: qHTS assay to identify novel small-molecules to repurpose for Merkel cell carcinoma treatment (AID 1296009); settings: MCC and control cell lines, CellTiter-Glo viability, 72 h; at 44.8 µM (top of the series) unless noted; on activity change, negative = cytotoxicity: on the % scale 0 is the no-effect control and ±100 the full control effect
Procedure, shortened: as §2
Further: nearly all actives have a fitted effect of over 60% in size.
Potency means the concentration at half of the fitted maximal effect.

SMILES: O=C(c1ccc(F)cc1)C1CCN(CCn2c(=S)[nH]c3ccccc3c2=O)CC1
- Potency [1]: 2.39 µM (active)
- max response [2]: -5.62%
- max response [3]: -98.9%
- max response [4]: 8.09%
- max response [5]: -46.6%
- Potency [6]: inactive
- Potency [7]: inactive

SMILES: Cc1ncc(CO)c(C=O)c1O
- Potency [1]: inactive
- max response [2]: -16.1%
- max response [3]: -65.4%
- max response [4]: 3.7%
- max response [5]: -38.1%
- Potency [6]: inactive
- Potency [7]: inactive

SMILES: COc1cc(C)nc(-n2nc(C)cc2OC)n1
- Potency [1]: inactive
- max response [2]: -9.05%
- max response [3]: -7.38%
- max response [4]: 4.41%
- outcome [5]: inactive
- Potency [6]: inactive
- Potency [7]: inactive

SMILES: CC(=O)Oc1ccc(C)cc1
- Potency [1]: inactive
- max response [2]: -8.74%
- max response [3]: -1.12%
- max response [4]: 5.93%
- max response [5]: 2.4%
- Potency [6]: inactive
- Potency [7]: inactive

SMILES: CCNC(=O)/C=C/c1cccc(Br)c1
- Potency [1]: inactive
- outcome [2]: inactive
- max response [3]: -0.855%
- max response [8]: 0.498%
- max response [5]: -21%
- Potency [6]: inactive
- Potency [7]: inactive

SMILES: CCOC(=O)c1c(N)sc2c1CCN(Cc1ccccc1)C2
- Potency [1]: 4.78 µM (active)
- Potency [2]: 18.8 µM (active)
- Potency [3]: 11.9 µM (active)
- max response [4]: -15.4%
- Potency [6]: inactive
- Potency [7]: inactive

SMILES: CCN(CC)CCOc1ccc2c(c1)C(=O)c1cc(OCCN(CC)CC)ccc1-2
- Potency [1]: 13.5 µM (active)
- Potency [2]: 23.7 µM (active)
- Potency [3]: 7.5 µM (active)
- max response [4]: 41.3%
- Potency [7]: inactive

SMILES: C=C[C@@]1(C)CC(=O)[C@]2(O)[C@@]3(C)[C@@H](O)CCC(C)(C)[C@@H]3[C@H](O)[C@H](OC(C)=O)[C@@]2(C)O1
- Potency [1]: inactive
- max response [2]: 2.74%
- max response [3]: -3.5%
- max response [4]: -4.04%
- Potency [6]: inactive
- Potency [7]: inactive

SMILES: COP(=O)(OC)OC(c1ccc(Cl)cc1)P(=O)(OC)OC (configuration not stated)
- Potency [1]: inactive
- max response [2]: -8.32%
- max response [3]: -64.4%
- max response [8]: -2.94%
- max response [5]: -38.8%
- Potency [6]: inactive

SMILES: CC(=O)N[C@@H](CCC(=O)O)C(=O)O
- Potency [1]: inactive
- max response [2]: 2.81%
- max response [3]: -7.38%
- max response [4]: -11.1%
- outcome [5]: inactive
- Potency [6]: inactive

SMILES: CCN(CC)CCOC(=O)C1(c2ccccc2)CCCC1
- max response [2]: -4.97%
- outcome [3]: inactive
- max response [4]: 1.37%
- max response [5]: 2.7%
- outcome [9]: inactive
- Potency [6]: inactive
- Potency [7]: inactive

SMILES: COc1ccc(CN(CCN(C)C)c2ncccn2)cc1
- Potency [1]: 5.36 µM (active)
- max response [2]: 0.19%
- outcome [3]: inactive
- max response [4]: -2.44%
- max response [5]: -1.92%
- outcome [9]: inactive
- Potency [6]: inactive

SMILES: CCC(Cc1c(I)cc(I)c(N)c1I)C(=O)O (configuration not stated)
- outcome [2]: inactive
- outcome [3]: inactive
- max response [4]: -8.27%
- max response [5]: 2.99%
- outcome [9]: inactive
- Potency [6]: inactive

SMILES: NC(=O)c1ccccc1O
- Potency [1]: inactive
- max response [2]: 2.66%
- outcome [3]: inactive
- max response [4]: 10.4%
- max response [5]: -3.05%
- outcome [9]: inactive
- Potency [6]: inactive
- Potency [7]: inactive

SMILES: O=C1C(O)=C(O)C(=O)C(O)=C1O
- max response [2]: -21.8%
- outcome [3]: inactive
- max response [4]: -3.2%
- max response [5]: -17.6%
- outcome [9]: inactive
- Potency [6]: inactive
- Potency [7]: inactive

SMILES: Nc1ccc(S(=O)(=O)NCc2ccccc2)cc1
- Potency [1]: inactive
- max response [2]: -13.3%
- max response [3]: 3.66%
- max response [4]: -2.49%
- max response [5]: -0.659%
- Potency [6]: inactive
- Potency [7]: inactive

SMILES: CCN[C@@H]1C[C@H](N)[C@@H](OC2OC(CN)=CCC2N)[C@H](O)[C@H]1O[C@H]1OC[C@](C)(O)[C@H](NC)[C@H]1O (some centres not stated)
- max response [2]: 0.244%
- outcome [3]: inactive
- max response [4]: 17.1%
- max response [5]: -0.0944%
- outcome [9]: inactive [at 0.588 µM]
- activity change, negative = cytotoxicity [6]: 16.3% [at 0.597 µM]
- activity change, negative = cytotoxicity [7]: 2.75% [at 0.597 µM]

SMILES: C[C@]12CCC(=O)C=C1C=C[C@@H]1[C@@H]2CC[C@@]2(C)[C@H]1CC[C@@]21CCC(=O)O1
- Potency [2]: 7.5 µM (active)
- Potency [3]: 9.44 µM (active)
- max response [4]: -4.54%
- Potency [6]: inactive
- Potency [7]: inactive

SMILES: CCCCCN=C(N)N/N=C/c1c[nH]c2ccc(OC)cc12
- Potency [1]: 1.51 µM (active)
- Potency [2]: 18.8 µM (active)
- Potency [3]: 8.41 µM (active)
- max response [4]: 1.55%
- Potency [7]: 23.7 µM (active)

SMILES: OC[C@H]1O[C@@H](Oc2ccc(O)cc2)[C@H](O)[C@@H](O)[C@@H]1O
- max response [2]: -17%
- max response [3]: -74.1%
- max response [4]: 3.33%
- max response [5]: -45.3%
- Potency [6]: inactive
- Potency [7]: inactive

SMILES: Cc1cccc(C)c1NC(=O)CN1CCCCCC1
- outcome [2]: inactive
- max response [3]: 2.2%
- max response [4]: 2.19%
- max response [5]: 1.11%
- Potency [6]: inactive
- Potency [7]: inactive

SMILES: CCCCCCCCCCCCSCCOCCO
- Potency [1]: inactive
- max response [2]: 2.82%
- max response [3]: -0.323%
- max response [8]: 0.693%
- max response [5]: -3.9%
- Potency [6]: inactive
- Potency [7]: inactive
